Laboratory results: PubChem BioAssay (NCI)
The panel holds about 83,000 compounds, 20% with a hit somewhere; the sample as a whole holds those more often.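 Growth was measured after 48 h exposure to one concentration of compound in 96-well plates. Values under 10 count as active.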 Unmarked numbers belong to inactive results. Calls of active or inactive are those of the source.

The compounds below were run on MDA-MB-468 breast (assay: NCI-60 one-dose screen, 48 h (100 = growth as untreated, 0 = no growth, -100 = all killed)). Conditions: 10 µM unless noted.
With `CN(C)c1ccc2cc(-c3ccccc3F)c(N)nc2c1` the growth was 25.6%. In the case of `CC(=O)Oc1ccc(/C(=C(\C)c2ccc(Cl)cc2)c2ccc(OCCN3CCCCC3)cc2)cc1`, the growth is reported as -25% (active). With `CC(=O)c1c(Nc2cccc(F)c2)[nH]c2c(Cl)cc(Cl)c(Cl)c2c1=O` the growth was -10.2% (active). `CCn1c(SCC(=O)Nc2cccc(C(=O)/C=C/c3ccc(Br)cc3)c2)nc2ccccc2c1=O` was tested, and the growth was 86.6%. Work on `N#Cc1c(-c2cccs2)cc(-c2cnccn2)nc1SCC(=O)N/N=C/c1ccc(Cl)cc1` yielded a growth of 108%. `CC1(C)[C@@H](O)CC[C@]2(C)[C@H]3CC[C@@H]4[C@H]5[C@H](C(=O)/C=C/c6ccc(C(F)(F)F)cc6)CC[C@]5(CO)CC[C@@]4(C)[C@]3(C)CC[C@@H]12` showed a growth of 61.9%. `C#CCSc1nnnn1-c1ccccc1` was tested, and the growth was 22.3%. `Clc1ccc(Nc2scc3[n+]2CCC3)cc1` gave a growth of 86.3%. For `CCN1C(=O)N(CC)C2C1NN=c1s/c(=C3\C(=O)Nc4ccccc43)c(=O)n12` (stereo not given), the growth was -20.9% (active). `O=C(c1cc(-c2ccc(Cl)cc2)nc2ccccc12)N1N=C(c2ccccc2)CC1c1cc(-c2ccccc2)nn1-c1ccccc1` (stereo not given) was tested, and the growth was 89.6%. In the case of `CN1CCN(CCCOc2cccc3nc(Nc4ccc(Cl)c(C(F)(F)F)c4)ccc23)CC1`, the growth is reported as -2.83% (active). In the case of `CCCCN(CCCC)C(=N)c1ccnc2ccccc12`, the growth is reported as 117%. For `COc1ccc(Nc2ncnc3ccc(-c4cncc(NS(C)(=O)=O)c4)cc23)cc1Cl`, the growth was -10.1% (active). With `CN1C(=O)N(C)[C@H]2NC(NN)=N[C@H]21` the growth was 101%. In the case of `CCN1CCN(CC(=O)Nc2ccc(-c3cn4c(n3)sc3cc(Oc5ccnc(C(=O)NC)c5)ccc34)cc2)CC1`, the growth is reported as 74.4%. Work on `O=C(Oc1c(Cl)c(Cl)c(Cl)c(Cl)c1Cl)C1CCCN1C(=O)OCc1ccccc1` (stereo not given) yielded a growth of 11.9%. With `N#Cc1c(-c2ccc(Cl)cc2)nc(NN=Cc2ccco2)nc1N1CCOCC1` the growth was 30.9%. In the case of `COc1ccccc1N1CCN(C2=NN=C(c3cccc(Cl)c3)c3ccccc3C2)CC1`, the growth is reported as -1.01% (active). `COc1ccc(-c2ccc(NC(=O)Nc3cccc(C(F)(F)F)c3)c(C)n2)cc1` showed a growth of 27.5%. For `Clc1nc2ccccc2nc1-c1nnc(C2CCCCC2)o1`, the growth was 7.71% (active). `COc1ccc2c(c1)C(=O)c1c-2c(OCCN2CCCCC2)nc2ccc(OC)cc12` was tested, and the growth was -10.6% (active). `N#Cc1ncc(-c2cc(F)ccc2F)c(NC2CCCCCC2)n1` showed a growth of 90.3%. With `NC(=N\N=C\c1ccccc1O)/C(N)=N/N=C/c1ccccc1O` the growth was 74%. In the case of `CC(C)N(CCOc1ccc(-c2nc3sccn3c2-c2ccnc(S(C)(=O)=O)n2)cc1)C(C)C`, the growth is reported as 9.31% (active). `O=c1c(N=Nc2nccs2)c(-c2ccccc2)[nH]n1-c1nc(-c2ccccc2)cs1` gave a growth of 29%. For `COc1cccc(C2C3=C(COC3=O)N(CCO)c3cc4c(cc32)OCO4)c1` (stereo not given), the growth was -36.3% (active). In the case of `COc1cc(OC)c(/C=C/C(=O)c2c(OC)cccc2OC)c(OC)c1`, the growth is reported as -15.6% (active). Compound `CC1SC(c2c(Cl)cccc2Cl)N(NC(=O)c2[nH]c3ccc(F)cc3c2-c2ccccc2)C1=O` (stereo not given) has a growth of 66.8%. `CN(C)c1ccc(Cc2cc(-c3ccccc3)nn(C/C(=N/O)c3ccccc3)c2=O)cc1` was tested, and the growth was 57.1%. With `COc1ccc(-c2nn(-c3ccc(Cl)cc3)cc2-c2nc3ccccc3[nH]2)cc1` the growth was 106%. `O=C(CCc1nnc2sc(-c3cc(O)c(O)c(O)c3)nn12)c1nc2ccccc2[nH]1` showed a growth of 86.8%. `CC(Nc1c(C#N)cnc2ccc(-c3cncc(-c4n[nH]c(=O)o4)c3)cc12)c1ccccc1` (stereo not given) was tested, and the growth was -41.7% (active). `CCOc1ccncc1[N+](=O)[O-]` was tested, and the growth was 104%. `Nc1ccccc1C(=O)Nc1ccc(Cl)cc1Cl` was tested, and the growth was 94.5%. `COc1ccc(C(=O)c2cc3c(N)c(C(=O)Nc4ccccc4)sc3nc2C)cc1` was tested, and the growth was 3.89% (active). In the case of `COC1OC2COC(c3ccccc3)OC2C(=O)C1NC(=O)c1ccccc1` (stereo not given), the growth is reported as 113%. With `Cc1ccc(NC(=O)N[C@@H](Cc2cc(F)cc(F)c2)C(=O)N[C@@H]2C(=O)N3CCC[C@H]3C(=O)N3CCCC[C@H]3C(=O)N[C@@H](C)C(=O)N3C[C@H](C)C[C@H]3C(=O)O[C@H]2C)cc1` the growth was 5.99% (active). With `Cc1ccc(-c2nnc3sc(C4=Cc5ccccc5OC=C4)nn23)cc1` the growth was 109%. Work on `CN1CCN(c2cc(Nc3cc(C4CC4)[nH]n3)nc(Nc3ccc(CC(=O)NCc4cccc(F)c4)cc3)n2)CC1` yielded a growth of 98.8%. `CC(c1ccccc1)N(C)C` (stereo not given) showed a growth of 86%.
